Common to all, as to experiment: NCI-60 one-dose screen, 48 h (100 = growth as untreated, 0 = no growth, -100 = all killed)
Common to all, as to conditions: 10 µM unless noted

Experiment [1] deals with SNB-75 CNS.
The subject of experiment [2] is SNB-19 CNS.
Experiment [3] relates to U251 CNS.
Experiment [4] concerns SK-MEL-5 melanoma.
For experiment [5], the system named is UACC-62 melanoma.
For experiment [6], the system named is LOX IMVI melanoma.
For experiment [7], the system named is SK-MEL-28 melanoma.
In experiment [8] the test system is SK-MEL-2 melanoma.
In experiment [9] the test system is EKVX NSCLC.
The subject of experiment [10] is SN12C renal.
Experiment [11] concerns UO-31 renal.
Experiment [12] relates to TK-10 renal.
Experiment [13] relates to ACHN renal.
Experiment [14] relates to A498 renal.
The test system of experiment [15] is CCRF-CEM leukemia.
The subject of experiment [16] is MOLT-4 leukemia.
The test system of experiment [17] is SR leukemia.
Experiment [18] has as its system PC-3 prostate.
Experiment [19] relates to CAKI-1 renal.

About 83,000 compounds went through this panel and 20% of them were active in at least one assay; those are over-represented in the sample as a whole.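 A percent growth of 40 corresponds to 60% growth inhibition; 0 means no net growth; -100 means all cells died. Active threshold: below 10.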 Values without a mark were called inactive. The source made the active and inactive calls.

Take `CCOC(=O)c1c2c(c(C)n1Cc1ccccc1)-c1nc(N)ncc1CC2`: the growth is 90.3% in [1]; 101% in [2]; 106% in [3]; 105% in experiment [4]; 77.2% in experiment [5]; 92.6% in experiment [6]. The growth in experiment [7] is 128%; in [8], 125%; in [9], 88.9%; in [10] it was 102%; in experiment [11], 79.7%; in experiment [12], 103%. Also, the growth in [13] is 92.2%; in experiment [14] it was 88.2%; in experiment [15], 93.7%; in experiment [16] it was 95.7%; in experiment [17], 86.2%.
For `CC(C)(C)c1ccc(S(=O)(=O)O)s1`, the growth is 92.4% in [1]; 95.5% in [2]; 105% in experiment [3]; 52.7% in experiment [18]; 109% in experiment [4]; 93.8% in [5]. Also, the growth in experiment [6] is 102%; in experiment [7] it was 112%; in experiment [9] it was 92.7%; in experiment [10] it was 97.7%; in [11] it was 40.1%; in [12] it was 110%. For the same compound, the growth in experiment [13] was 96.3%; in experiment [19], -3.29% (active); in experiment [14], 95.4%; in experiment [16], 76.1%; in experiment [17], 73.1%.
With `O=C(/C=C/c1cccnc1)/C=C/c1cccnc1`, the growth in [1] was 24.7%; in [2], 21.5%; in experiment [3], -34.9% (active); in experiment [4], 21%; in experiment [5], -69.4% (active); in experiment [6] it was -84% (active). The growth was -78.4% (active) in [7]; 64.1% in experiment [8]; 43.3% in [9]; 4.41% (active) in experiment [10]; -81.9% (active) in [11]; 17.3% in experiment [12]. Also, the growth in experiment [13] was 13%; in experiment [19], -20.5% (active); in experiment [14] it was 93.1%; in experiment [15], -48.4% (active); in experiment [16] it was -22.8% (active); in experiment [17], -57.3% (active).
`Cc1cc(NC(=O)Nc2cc(Cl)ccc2C)no1`: the growth in experiment [1] is 76.8%; in experiment [2], 110%; in experiment [3], 108%; in [4], 102%; in experiment [5], 91.1%; in experiment [6], 99.3%. Moreover, the growth was 142% in experiment [7]; 116% in experiment [8]; 87% in experiment [9]; 109% in experiment [10]; 96.2% in experiment [11]; 231% in experiment [12]. The growth is 103% in [13]; 96.1% in experiment [19]; 133% in experiment [14]; 109% in experiment [15]; 97.5% in experiment [16]; 59.4% in experiment [17].
As for `COc1ccc(/C=N\Nc2ccc([N+](=O)[O-])cn2)cc1OC`, the growth was -0.426% (active) in experiment [1]; 39.7% in experiment [2]; -18.5% (active) in [3]; 85.5% in experiment [4]; 81.7% in [5]; 68.7% in [6]. The growth was 79.5% in [7]; 63.6% in experiment [9]; 26.2% in experiment [10]; -11.9% (active) in experiment [11]; -63.4% (active) in experiment [12]; -3.48% (active) in experiment [13]. Also, the growth in experiment [19] is 43.1%; in [14], -26.2% (active); in experiment [15] it was 124%; in experiment [16], 101%; in experiment [17] it was 52.9%.
On to `O=c1cc(-c2cccnc2)oc2c1ccc1ccccc12`, for which the growth was 54.4% in experiment [1]; 64.7% in experiment [2]; 48.8% in [3]; 63.3% in experiment [4]; 70.3% in experiment [5]; 75.5% in [6]. Moreover, the growth in experiment [7] was 69.3%; in experiment [8] it was 110%; in experiment [9] it was 86.3%; in [10], 80.3%; in experiment [11], 60.5%; in experiment [12], 114%. Further, the growth was 69.6% in [13]; 72.9% in experiment [19]; 61.6% in experiment [14]; 88.1% in [15]; 103% in [16]; 39.3% in experiment [17].
On to `COC(=O)CCC1=C(C)C(C)=N/C1=C\c1[nH]c(-c2ccc[nH]2)cc1OC`, for which the growth was -34.9% (active) in [1]; 35% in [2]; -22.9% (active) in experiment [3]; -91.5% (active) in [4]; -67.4% (active) in experiment [5]; -55.5% (active) in [6]. Also, the growth in experiment [7] was 10.7%; in experiment [9], 29.9%; in experiment [10] it was 13.9%; in experiment [11], -67% (active); in [12] it was 16%; in experiment [13], -7.31% (active). Further, the growth was 11.6% in [19]; 4.29% (active) in experiment [14]; -22.7% (active) in [15]; -29.7% (active) in experiment [16]; -31.4% (active) in [17].
For `Cc1ccc(C(C)C)cc1NC(=O)Nc1ccc([N+](=O)[O-])cc1`, the growth is 40.9% in experiment [1]; 20.1% in experiment [2]; 15.4% in experiment [3]; 16.7% in experiment [4]; 11.7% in [5]; 5.39% (active) in experiment [6]. Also, the growth was 22.4% in experiment [7]; -2.75% (active) in experiment [8]; 15.6% in [9]; 10.9% in experiment [10]; -0.838% (active) in [11]; 16.8% in experiment [12]. In addition, the growth is 7.86% (active) in experiment [13]; 10.5% in [19]; 7.54% (active) in [14]; -14.5% (active) in experiment [15]; -23% (active) in [16]; 3.13% (active) in [17].
On to `C=C(C)[C@@H]1C[C@H](O)Cc2cc(Cl)cc(Cl)c2N1`, for which the growth in [1] is 87.4%; in experiment [2], 103%; in experiment [3], 94.7%; in experiment [4] it was 102%; in experiment [5] it was 95%; in experiment [6] it was 92.3%. In addition, the growth in experiment [7] is 114%; in experiment [9], 84.3%; in [10], 96.9%; in experiment [11] it was 81.4%; in experiment [12], 98.7%; in experiment [13], 95.9%. Moreover, the growth in experiment [19] was 91.6%; in experiment [14], 87.2%; in [15], 103%; in experiment [16], 88.3%; in experiment [17], 108%.

The values above are taken from PubChem BioAssay (NCI).
